# Data taken from PubChem BioAssay (EPA / NIEHS).
# Several values for one entry are separate records, joined by “and”; a condition that tells them apart may be missing. Identical values can stand only once. Some structures have more than one record in an assay (separate samples or runs), and their calls can disagree. Activity calls are given as the source filed them. How the source made its calls: active means hit-call score of the fitted dose curve at least 0.9, where 1 is the maximum; inactive means score below 0.9.
# Key:
# [1] = BSK_3C_TissueFactor: BioMAP Diversity Plus: 3C Assay for Tissue Factor Biomarker Activity (AID 2282997); conditions: BioMAP 3C HUVEC, tissue factor biomarker readout; actives raise or lower the signal
# Summary of the method: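 Tissue Factor measured by ELISA, 24 h after treatment of primary HUVEC in the BioMAP 3C setting.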
# [2] = BSK_3C_uPAR: BioMAP Diversity Plus: 3C Assay for Urokinase-type plasminogen activator receptor (uPAR) Biomarker Activity (AID 2282998); conditions: BioMAP 3C HUVEC, uPAR biomarker ELISA; actives raise or lower the signal
# Summary of the method: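 Dose primary human umbilical vein endothelial cells, incubate 24 h, measure cell-surface uPAR by ELISA, then fit the signal in both directions against the DMSO negative control.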
# [3] = BSK_4H_Eotaxin3: BioMAP Diversity Plus: 4H Assay for Eotaxin 3 Biomarker Activity (AID 2283000); conditions: primary human endothelial cells (HUVEC); actives raise or lower the signal
# Summary of the method: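 Eotaxin-3 (CCL26) levels were measured by ELISA in HUVEC primary cultures 24 h post-dosing. Gain or loss of signal was fitted in both directions, with DMSO serving as baseline and negative control.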
# [4] = read-out: Intercellular Adhesion Molecule 1 (ICAM1), ICAM1 (gene 3383); assay: BSK_3C_ICAM1: BioMAP Diversity Plus: 3C Assay for Intercellular Adhesion Molecule 1 (ICAM1) Biomarker Activity (AID 2283003); conditions: primary human endothelial cells (HUVEC); actives raise or lower the signal
# Summary of the method: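 ELISA read-out of ICAM-1; HUVEC (primary human), 3C system, 24 h post-dosing; bidirectional fit vs DMSO baseline.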
# [5] = BSK_3C_Proliferation: Cell Proliferation Assessment in the BioMAP Diversity Plus: 3C Assay (AID 2283006); conditions: primary human endothelial cells (HUVEC);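 further: potency may reflect either rise or fall in cell number versus DMSO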
# Summary of the method: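 HUVEC, sub-confluent; 48 h chemical exposure; 10% TCA fix, 0.1% SRB stain, A560 total protein. Gain or loss of signal fitted both directions vs DMSO control.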
# [6] = read-out: E-selectin (Homo sapiens) (UniProt P16581); assay: BSK_3C_Eselectin: BioMAP Diversity Plus: 3C Assay for Eselectin Biomarker Activity (AID 2283015); conditions: primary human endothelial cells (HUVEC); actives raise or lower the signal;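 further: cell surface E-selectin protein quantified by ELISA 24 h after dosing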
# Summary of the method: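 Primary human umbilical vein endothelial cells (3C system), read 24 h after compound addition; E-selectin measured by ELISA. Bidirectional curve fitting against DMSO baseline; cytotoxicity by parallel SRB total-protein staining.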
# [7] = read-out: Interleukin-1 alpha (IL1a), IL1A (gene 3552); assay: BSK_BE3C_IL1a: BioMAP Diversity Plus: BE3C Assay for Interleukin-1 alpha (IL1a) Biomarker Activity (AID 2283016); conditions: primary human bronchial epithelial cells; actives raise or lower the signal
# Summary of the method: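 ELISA read-out of IL-1a from human lung bronchial epithelial primary cells, 24 h post-dose. Gain or loss of signal fitted relative to DMSO negative control.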
# [8] = read-out: Monocyte Chemoattractant Protein-1 (MCP1), CCL2 (gene 6347); assay: BSK_3C_MCP1: BioMAP Diversity Plus: 3C Assay for Monocyte Chemoattractant Protein-1 (MCP1) Biomarker Activity (AID 2283017); conditions: primary human endothelial cells (HUVEC); actives raise or lower the signal
# Summary of the method: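 Human umbilical vein endothelial cells (3C system) exposed to chemicals for 24 h; MCP-1 quantified by ELISA against the DMSO baseline with bidirectional fitting, and parallel SRB staining used to assess cytotoxicity.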
# [9] = read-out: Monocyte Chemoattractant Protein-1 (MCP1), CCL2 (gene 6347); assay: BSK_4H_MCP1: BioMAP Diversity Plus: 4H Assay for Monocyte Chemoattractant Protein-1 (MCP1) Biomarker Activity (AID 2283018); conditions: primary human endothelial cells (HUVEC); actives raise or lower the signal
# Summary of the method: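 HUVEC primary cells, 24 h post-dose, MCP-1 by ELISA. Gain or loss of signal fitted bidirectionally vs DMSO baseline. Cytotoxicity: SRB stain (0.1% after 10% TCA fixation), read 560 nm, parallel cultures.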
# [10] = read-out: Human Leukocyte Antigen - DR isotype (HLADR), HLA-DRA (gene 3122); assay: BSK_3C_HLADR: BioMAP Diversity Plus: 3C Assay for Human Leukocyte Antigen - DR isotype (HLADR) Biomarker Activity (AID 2283019); conditions: primary human endothelial cells (HUVEC); actives raise or lower the signal
# Summary of the method: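 HUVEC monoculture, HLA-DR measured by ELISA 24 h after chemical dosing. Fitted bidirectionally against DMSO baseline; parallel SRB staining assessed cytotoxicity, with 3C proliferation read by SRB at 48 h.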
# [11] = read-out: Interleukin-8 (IL8), CXCL8 (gene 3576); assay: BSK_3C_IL8: BioMAP Diversity Plus: 3C Assay for Interleukin-8 (IL8) Biomarker Activity (AID 2283020); conditions: primary human endothelial cells (HUVEC); actives raise or lower the signal
# Summary of the method: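 HUVEC, 3C stimulation; 24 h compound exposure; IL-8 read by ELISA; gain or loss of signal fitted relative to DMSO control.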
# [12] = read-out: Monokine induced gamma interferon (MIG), CXCL9 (gene 4283); assay: BSK_3C_MIG: BioMAP Diversity Plus: 3C Assay for Monokine induced gamma interferon (MIG) Biomarker Activity (AID 2283021); conditions: primary human endothelial cells (HUVEC); actives raise or lower the signal
# Summary of the method: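 HUVEC, 3C system; 24 h chemical exposure; MIG by ELISA; bidirectional fit vs DMSO baseline.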
# [13] = read-out: Matrix Metallopeptidase 1 (MMP1), MMP1 (gene 4312); assay: BSK_BE3C_MMP1: BioMAP Diversity Plus: BE3C Assay for Matrix Metallopeptidase 1 (MMP1) Biomarker Activity (AID 2283024); conditions: primary human bronchial epithelial cells; actives raise or lower the signal
# Summary of the method: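 ELISA read-out of MMP1 in human lung bronchial epithelial primary cultures, 24 h post-dose; bidirectional curve fit vs DMSO baseline, gain or loss of signal scored.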
# [14] = read-out: Pselectin, SELP (gene 6403); assay: BSK_4H_Pselectin: BioMAP Diversity Plus: 4H Assay for Pselectin Biomarker Activity (AID 2283026); conditions: primary human endothelial cells (HUVEC); actives raise or lower the signal
# Summary of the method: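 HUVEC, 24 h chemical exposure; P-selectin read by ELISA. Bidirectional curve fit vs DMSO baseline; gain or loss of signal scored.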
# [15] = BSK_4H_SRB: Viability Assessment in the BioMAP Diversity Plus: 4H Assay (AID 2283027); conditions: primary human endothelial cells (HUVEC);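 further: cells exposed to compound for 24 h before staining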
# Summary of the method: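 Cytotoxicity read-out in primary human endothelial cells: after 24 h compound exposure, cells were TCA-fixed (10%), stained with 0.1% SRB and absorbance taken at 560 nm. Values fitted in both directions relative to DMSO.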
# [16] = BSK_BE3C_SRB: Viability Assessment in the BioMAP Diversity Plus: BE3C Assay (AID 2283028); conditions: primary human bronchial epithelial cells
# Summary of the method: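 Human bronchial epithelial primary cells in confluent culture, 24 h after chemical dosing; total protein by 0.1% SRB staining after 10% TCA fixation, read at 560 nm. Bidirectional fitting versus DMSO baseline.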
# [17] = read-out: Thrombomodulin, THBD (gene 7056); assay: BSK_3C_Thrombomodulin: BioMAP Diversity Plus: 3C Assay for Thrombomodulin Biomarker Activity (AID 2283029); conditions: primary human endothelial cells (HUVEC); actives raise or lower the signal
# Summary of the method: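 HUVEC, 3C conditions; compound 24 h; thrombomodulin by ELISA; bidirectional curve fit vs DMSO baseline; parallel SRB total-protein staining for cytotoxicity.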
# [18] = read-out: Urokinase-type plasminogen activator receptor (uPAR), PLAUR (gene 5329); assay: BSK_4H_uPAR: BioMAP Diversity Plus: 4H Assay for Urokinase-type plasminogen activator receptor (uPAR) Biomarker Activity (AID 2283030); conditions: primary human endothelial cells (HUVEC); actives raise or lower the signal
# Summary of the method: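 Human umbilical vein endothelial cells in the 4H system, 24 h after chemical dosing. Cell-surface uPAR measured by ELISA, fitted in both directions versus DMSO; cytotoxicity checked by SRB total protein in parallel cultures.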
# [19] = read-out: Vascular endothelial growth factor receptor 2 (Homo sapiens) (UniProt P35968); assay: BSK_4H_VEGFRII: BioMAP Diversity Plus: 4H Assay for Vascular endothelial growth factor receptor 2 (VEGFR2) Biomarker Activity (AID 2283031); conditions: primary human endothelial cells (HUVEC); actives raise or lower the signal;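 on AC50: cell-surface VEGFR2 protein level quantified by ELISA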
# Summary of the method: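 Primary human umbilical vein endothelial cells (4H system), 24 h exposure; cell-surface VEGFR2 measured by ELISA. Bidirectional fitting versus DMSO; cytotoxicity checked in parallel by SRB total-protein staining.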
# [20] = read-out: Human Leukocyte Antigen - DR isotype (HLADR), HLA-DRA (gene 3122); assay: BSK_BE3C_HLADR: BioMAP Diversity Plus: BE3C Assay for Human Leukocyte Antigen - DR isotype (HLADR) Biomarker Activity (AID 2283032); conditions: primary human bronchial epithelial cells; actives raise or lower the signal
# Summary of the method: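 Primary human bronchial epithelial cells (BE3C); 24 h chemical exposure; HLA-DR by ELISA; bidirectional curve fit vs DMSO baseline.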
# E-selectin (Homo sapiens), sequence (P16581 whole entry, looked up): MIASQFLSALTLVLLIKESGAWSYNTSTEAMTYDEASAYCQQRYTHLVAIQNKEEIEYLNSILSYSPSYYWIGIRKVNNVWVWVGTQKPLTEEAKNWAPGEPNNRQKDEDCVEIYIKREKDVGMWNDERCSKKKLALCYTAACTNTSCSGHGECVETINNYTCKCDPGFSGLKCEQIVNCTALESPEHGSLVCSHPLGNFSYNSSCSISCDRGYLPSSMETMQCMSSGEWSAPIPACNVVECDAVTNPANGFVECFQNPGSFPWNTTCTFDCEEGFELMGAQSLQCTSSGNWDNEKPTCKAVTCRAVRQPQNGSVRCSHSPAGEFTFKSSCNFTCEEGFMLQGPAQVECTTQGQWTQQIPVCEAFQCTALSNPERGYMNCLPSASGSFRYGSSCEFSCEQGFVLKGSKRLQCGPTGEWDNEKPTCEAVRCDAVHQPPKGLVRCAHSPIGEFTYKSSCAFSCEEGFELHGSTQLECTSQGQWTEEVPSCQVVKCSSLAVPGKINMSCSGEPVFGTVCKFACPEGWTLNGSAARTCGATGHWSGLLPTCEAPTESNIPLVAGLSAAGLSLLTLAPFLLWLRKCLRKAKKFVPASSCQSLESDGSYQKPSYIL
smiles,measurement,setting,value
[Cd+2].[Cl-].[Cl-],AC50,[1],1 µM (active) and 863 nM (active)
same,outcome,[2],inactive
same,AC50,[3],35.7 µM (active) and 32.2 µM (active)
same,outcome,[4],inactive
same,AC50,[5],30.1 µM (active) and 30 µM (active)
same,outcome,[6],inactive
same,outcome,[7],inactive
same,outcome,[8],inactive
same,outcome,[9],inactive
same,AC50,[10],17 µM (active) and 10.9 µM (active)
same,AC50,[11],20 µM (active)
same,outcome,[11],inactive
same,outcome,[12],inactive
same,outcome,[13],inactive
same,AC50,[14],4.97 µM (active)
same,outcome,[14],inactive
same,outcome,[15],inactive
same,outcome,[16],inactive
same,outcome,[17],inactive
same,outcome,[18],inactive
same,AC50,[19],6.83 µM (active)
same,outcome,[19],inactive
same,AC50,[20],20 µM (active)
